Assay outcomes from PubChem.
In the library only some 2.5% were active in any assay of this set; here they are far more common.
V-ATPase pH – yeast V-ATPase proton transport regulation by pHLuorin. AID 504577. response, % at 10 µM. S. cerevisiae, pHLuorin cytosolic pH fluorescence. actives 0.37% (n = 350,000); in the data active means response mostly above about 7.3%, no sharp cut-off; inactive means mostly below about 5.4%; further: actives read high
SUMO Mot1 rescue – inhibitors of SUMOylation pathway: yeast Mot1-301 growth rescue. S. cerevisiae Mot1-301 growth rescue, ATP luminescence, 38.5C; percent above DMSO median, 100 means doubled. growth rescue, % at 18.8 µM. actives 1% (n = 320,000);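 active means every valid replicate shows activation above 250% relative to neutral control wells; inactive means the rest, any valid replicate at or below 250%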
ATG4B inh – inhibitors of human ATG4B cysteine protease; actives 0.51% (n = 340,000); ATG4B cleavage of LC3-PLA2, NBD-HPC fluorescence, 1 h; inhibition, % at 8.33 µM; in the data active means inhibition above about 40%
Target sequence (Q9Y4P1 whole entry, looked up): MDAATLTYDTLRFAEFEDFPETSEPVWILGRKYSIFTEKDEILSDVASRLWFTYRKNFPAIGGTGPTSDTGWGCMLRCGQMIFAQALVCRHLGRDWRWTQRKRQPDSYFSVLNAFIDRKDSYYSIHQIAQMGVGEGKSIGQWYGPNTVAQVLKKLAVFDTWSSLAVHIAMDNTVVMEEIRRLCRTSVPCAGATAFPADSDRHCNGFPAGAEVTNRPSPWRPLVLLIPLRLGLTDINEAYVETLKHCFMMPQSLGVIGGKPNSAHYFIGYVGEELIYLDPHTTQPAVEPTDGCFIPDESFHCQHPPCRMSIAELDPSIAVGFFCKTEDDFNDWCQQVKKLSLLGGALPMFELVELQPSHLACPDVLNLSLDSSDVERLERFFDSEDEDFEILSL
AI-2 QS mod – Vibrio harveyi AI-2 quorum sensing modulation. AID 2094. Vibrio harveyi JMH597 AI-2 luminescence/OD600 ratio, 9 h; active compounds read low; strain lacks LuxN and CqsS sensors; 0 = neutral-control median. actives 0.4% (n = 300,000). activity change, % at 7.5 µM; in the data active means activity change below about -75%, passing the limit was not always enough;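 further: luminescence divided by OD600 gain over 9 h not by final OD600 alone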
Efflux pump mplx – inhibitors of Candida antifungal efflux pumps expressed in yeast; inhibition, % at 10 µM; AID 485275; actives 0.44% (n = 330,000); S. cerevisiae Candida pump triplex, Nile Red efflux;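 active means plate passing quality check with inhibition over a set limit, or well fluorescence over plate mean plus 4 SD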;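 further: Nile Red retained in pooled yeast measured as flow cytometry median fluorescence; higher means more Nile Red kept so more efflux inhibition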
Yeast Mot1 SUMO – SUMO pathway inhibitors in yeast Mot1-301 growth. shares compounds with SUMO Mot1 rescue. S. cerevisiae Mot1-301 galactose growth, ATP luminescence, 24 h; -100 = growth of slx-deleted rescue strain. growth activity, percent, % at 42 µM. 2,300 tested, under 10 active. AID 493004;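 active means Signal drops as the depositor expects, and the fitted half-maximal dose is no more than ten times the top valid tested dose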;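 further: more negative values mean stronger growth rescue toward the control strain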
Numbers stand for hits; - = inactive; . = no result shown; + = active, no number.

SMILES	V-ATPase pH	SUMO Mot1 rescue	ATG4B inh	AI-2 QS mod	Efflux pump mplx	Yeast Mot1 SUMO
CCN1CCCC1CN(Cc1cc2ccc(C)cc2[nH]c1=O)C(=S)Nc1ccccc1C(=O)OC (stereo not given)	-	+	-	-	-	-
O=C(COc1ccccc1O)NCCN1CCOCC1	-	-	-	-	-	.
Nc1nc(-c2ccccc2)nc2sc3c(c12)CCCC3	-	-	-	-	-	.
CC(=O)Nc1sc2c(c1C(c1ccc(F)cc1)N1CCOCC1)CCCC2 (stereo not given)	-	385.2	-	-	-	-
Cc1nc(-c2ccc(Cl)cc2)sc1C1(C)CC(c2c(Cl)cccc2Cl)=NO1 (stereo not given)	-	421	-	-	-	-
Cc1c(/C=C/C(=O)c2ccccc2)cnn1C	-	-	-	-	-	.
Cc1ccc(NC(=O)Cn2c(CCC(=O)O)ccc2-c2cccs2)cc1	-	526	-	-	-	-
CCNC(=O)/C(C#N)=C/c1c(N2CCN(c3ccccc3)CC2)nc2ccccn2c1=O	-	-	-	-	-	.
Cc1ccc(S(=O)(=O)Nc2cccc3c2O[C@H](CN(C)C(=O)Nc2cccc4ccccc24)[C@H](C)CN([C@H](C)CO)C3=O)cc1	-	-	-	.	-	.
CCN1CCN(CC(=O)N2N=CCC2c2ccccc2)CC1 (stereo not given)	-	805.3	-	-	-	-
COc1ccc(CCNC(=O)c2cc(-c3ccco3)on2)cc1OC	-	566.1	-	-	-	-
Cc1ccc(C(=O)Nc2cccc(C(=O)O)c2)cc1S(=O)(=O)N1CCOCC1	-	-	-	-	-	.
COc1ccc(CNc2nc(NCc3ccc(OC)cc3)n(C(C)=O)n2)cc1	-	.	-	-	-	.
O=C(C[n+]1ccc(C(=O)N/N=C/c2ccc(Cl)cc2Cl)cc1)c1ccccc1	-	712	-	-	-	-
COc1ccc(CN(C)C(=O)c2sccc2-c2ccccc2)c(OC)c1	-	485	-	-	-	-
FC(F)(F)c1cccc(NC(=S)Nc2cccc(NC(=S)Nc3cccc(C(F)(F)F)c3)n2)c1	-	-	-	-	-	.
CC12CCC(C(=O)NCc3ccco3)(OC1=O)C2(C)C (stereo not given)	-	-	-	-	-	.
COc1ccccc1NC(=O)c1nn(-c2cccc(C(F)(F)F)c2)ccc1=O	-	+	-	-	-	-
COc1ccc(CN(C)S(=O)(=O)c2nnc(NC(=O)c3ccccc3OC)s2)cc1OC	-	-	-	-	-	.
CCCSc1nnc(NC(=O)CSc2sc3c(O)cc(=O)[nH]c3c2C#N)s1	-	754.0	-	-	-	-
COc1ccc2oc(=O)c(C(=O)NCc3ccco3)cc2c1	-	654	-	-	-	-
COc1cccc(OC)c1OCC(O)CN1CCN(c2ccccc2)CC1 (stereo not given)	-	+	-	-	-	-
Cc1nn(C(C)(C)C)c(OC(=O)c2ccc3c(c2)OCO3)c1S(=O)(=O)c1ccccc1	-	+	-	-	-	-
CC1Cc2ccccc2N1C(=O)CNc1cccc(S(=O)(=O)N2CCCC2)c1 (stereo not given)	-	+	-	-	-	-
COc1ccc(C2=NN(C(=S)Nc3ccccc3)C(c3ccccc3)C2)cc1 (stereo not given)	-	+	-	-	-	-
SMILES	V-ATPase pH	SUMO Mot1 rescue	ATG4B inh	AI-2 QS mod	Efflux pump mplx	Yeast Mot1 SUMO
COc1cc2c(cc1OC)C(c1ccc(SC)cc1)CC(=O)N2 (stereo not given)	-	666	-	-	-	-
CN(Cc1cccnc1)Cc1cn[nH]c1-c1ccc(-c2ccccc2)cc1	-	791.3	-	-	-	-
COC(=O)CCSCC(=O)N1N=C(c2ccc(OC)cc2)CC1c1cccc(OC)c1OC (stereo not given)	-	-	-	-	-	.
O=C(NCc1nnc(SCC(=O)N2CCOCC2)o1)c1ccccc1	-	.	.	.	.	.
CC(C)CCC(CCNCc1ccccn1)c1ccc(Cl)cc1 (stereo not given)	-	-	-	-	-	.
COc1ccc2c(C(=O)CN3CCC(C)CC3)c[nH]c2c1	-	-	-	-	-	.
COc1ccc(Cl)cc1N(C(=O)c1ccco1)C(C(=O)NC1CCCC1)c1ccncc1 (stereo not given)	-	407	-	-	-	-
COc1ccc(C(=O)Nn2c(SCC(=O)NCc3ccccc3)nc3ccccc3c2=O)cc1	-	+	-	-	-	-
CCOC(=O)c1nc(Nc2ccccc2CC)c2ccccc2n1	-	996	-	-	-	-
O=C(NC1CCCCC1)N(c1ccccc1)c1nnc(-c2cccc([N+](=O)[O-])c2)s1	-	.	.	.	.	.
OC(COc1ccccc1)CN1CCN(Cc2ccc3c(c2)OCO3)CC1 (stereo not given)	-	-	-	-	-	.
Cc1ccccc1-c1nnn(Cc2cccc(S(=O)(=O)N3CCOCC3)c2)n1	-	-	-	.	-	.
CCCC(CCC)C(=O)Nc1c[nH]c(=O)[nH]c1=O	-	-	-	-	-	.
Cc1c(Cl)cccc1NC(=O)Cn1c(CCC(=O)O)ccc1-c1ccccc1	-	429	-	-	-	-
O=C(NCc1ccccc1Cl)C1CCN(S(=O)(=O)c2ccc(F)cc2)CC1	-	-	-	-	-	.
O=C(N/C(=C/c1ccc(Br)cc1)C(=O)N1CCOCC1)c1ccco1	-	-	-	-	-	.
CC(C)Oc1ccc(CCC(=O)NNC(=O)c2ccccc2C(=O)O)cc1	-	460.0	-	-	-	-
COc1ccc(CN(CC(=O)NCc2ccco2)C(=O)CCC(=O)Nc2nccs2)cc1	-	868	-	-	-	-
COc1cccc(C(=O)Nc2ccccc2)c1	-	-	-	-	-	.
O=C(CSc1nnnn1C1CC2CCC1C2)Nc1ccnc2ccccc12 (stereo not given)	-	775.2	-	.	-	-
CC(=O)Nc1ccc(S(=O)(=O)c2ccnc3cc(Cl)ccc23)cc1	-	.	.	.	.	.
COc1cccc(C(=O)N2CCN(C(=O)c3cccc(F)c3)CC2)c1	-	-	-	-	-	.
CCC[C@H]1CN(c2ccccc2)C(=O)[C@@H]1CC(=O)Nc1ccc(Br)cc1	-	.	.	.	.	.
COc1ccc(NC(=O)COc2cc(C)cc(C)c2)cc1S(=O)(=O)N1CCCCC1	-	530.0	-	-	-	-
CC(=O)N1CCc2cc(S(=O)(=O)CCC(=O)N3CCN(C(=O)c4ccco4)CC3)ccc21	-	436.3	-	.	-	-
SMILES	V-ATPase pH	SUMO Mot1 rescue	ATG4B inh	AI-2 QS mod	Efflux pump mplx	Yeast Mot1 SUMO
N#C/C(=C\c1c(N(Cc2ccccc2)Cc2ccccc2)nc2ccccn2c1=O)C(N)=O	-	.	-	-	-	-
COc1ccc2[nH]c(C(=O)N/N=C/c3ccccc3OC)cc2c1	-	503	-	-	-	-
CCCN1C(=O)c2[nH]nc(-c3cc(Cl)c(C)cc3O)c2C1c1ccc(O)c(OC)c1 (stereo not given)	-	571.0	-	-	-	-
Nc1c(N)c2ccccc2oc1=O	-	-	-	-	-	.
CC(OC(=O)c1nsc(Cl)c1Cl)C(=O)NC(C)(C)C (stereo not given)	-	-	-	-	-	.
CCCCCCCN1C(Nc2ccccc2)=NC[C@@H]1CC(C)C	-	611	-	-	-	-
Cc1n[nH]c(=O)c2c(NC(=O)COC(=O)Cc3ccc(Cl)cc3Cl)oc(C)c12	-	535	-	.	-	-
N#Cc1cc([N+](=O)[O-])cnc1NCC(O)CO (stereo not given)	-	493.8	-	-	-	-
